In PubChem BioAssay:
Values without a mark were called inactive. Active and inactive are the calls of the source.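 The calls were made as follows, unless noted: active = mean inhibition above 46.68%, the untreated control wells mean plus 3 SD; inactive = the rest.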

Key:
[1] = target: Nuclear receptor coactivator 1 (Homo sapiens) (UniProt Q15788); experiment: SRC1 coactivator transcriptional activity inhibitors, confirmation, cell-based, luminescence, quadruplicate (AID 588820); details: HEK293 GAL4-SRC1 luciferase reporter, at 3.6 µM, stronger effect = higher value;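 also: 0% = DMSO wells and 100% = gossypol 36 µM treated wells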
Sequence of Nuclear receptor coactivator 1 (Homo sapiens) (Q15788 whole entry, looked up, the tested form may be a part): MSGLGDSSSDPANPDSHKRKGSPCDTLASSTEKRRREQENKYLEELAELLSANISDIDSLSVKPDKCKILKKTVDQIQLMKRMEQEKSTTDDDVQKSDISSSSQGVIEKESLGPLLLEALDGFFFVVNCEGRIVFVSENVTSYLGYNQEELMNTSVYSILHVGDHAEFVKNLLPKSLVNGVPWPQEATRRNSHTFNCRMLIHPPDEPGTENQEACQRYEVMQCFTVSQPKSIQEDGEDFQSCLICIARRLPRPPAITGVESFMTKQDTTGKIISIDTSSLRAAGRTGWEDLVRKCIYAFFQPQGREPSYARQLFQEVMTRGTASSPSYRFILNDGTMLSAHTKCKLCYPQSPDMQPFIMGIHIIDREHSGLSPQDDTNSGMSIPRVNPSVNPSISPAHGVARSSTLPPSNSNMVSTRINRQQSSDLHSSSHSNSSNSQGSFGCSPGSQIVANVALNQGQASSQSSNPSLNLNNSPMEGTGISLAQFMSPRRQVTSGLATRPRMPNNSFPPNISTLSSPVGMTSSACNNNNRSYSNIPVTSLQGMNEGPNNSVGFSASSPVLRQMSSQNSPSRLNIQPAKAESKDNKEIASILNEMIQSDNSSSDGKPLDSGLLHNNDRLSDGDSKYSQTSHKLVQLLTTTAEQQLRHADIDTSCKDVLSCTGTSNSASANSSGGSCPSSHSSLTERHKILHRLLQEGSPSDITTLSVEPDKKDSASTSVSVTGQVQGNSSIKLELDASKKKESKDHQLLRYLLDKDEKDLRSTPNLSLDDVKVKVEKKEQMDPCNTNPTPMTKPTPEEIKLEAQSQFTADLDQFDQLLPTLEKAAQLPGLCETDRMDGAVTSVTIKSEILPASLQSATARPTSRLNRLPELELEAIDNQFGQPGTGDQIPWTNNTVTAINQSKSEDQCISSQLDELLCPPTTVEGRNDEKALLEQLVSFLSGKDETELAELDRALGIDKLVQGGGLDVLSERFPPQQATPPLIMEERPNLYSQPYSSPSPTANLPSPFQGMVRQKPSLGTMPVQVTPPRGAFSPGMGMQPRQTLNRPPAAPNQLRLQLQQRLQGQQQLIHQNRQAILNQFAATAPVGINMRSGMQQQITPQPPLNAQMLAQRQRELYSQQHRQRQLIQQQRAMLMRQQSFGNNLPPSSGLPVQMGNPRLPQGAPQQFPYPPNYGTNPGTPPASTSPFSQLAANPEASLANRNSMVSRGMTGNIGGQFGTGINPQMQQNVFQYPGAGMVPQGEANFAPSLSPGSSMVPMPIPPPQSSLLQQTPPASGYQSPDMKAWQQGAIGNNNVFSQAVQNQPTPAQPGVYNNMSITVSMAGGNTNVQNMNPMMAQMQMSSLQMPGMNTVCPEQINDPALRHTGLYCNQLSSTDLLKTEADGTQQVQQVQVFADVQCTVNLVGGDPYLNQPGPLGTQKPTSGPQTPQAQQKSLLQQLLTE

[2] = VP16 transactivation inhibitors, counter-screen for SRC1 inhibitor project, cell-based, luminescence, high throughput (AID 588824; in the data active = inhibition above about 25%); details: cell-based VP16 transactivation luciferase luminescence; at 3.6 µM; stronger effect = higher value

SMILES	inhibition [1]	inhibition [2]
CCOC(=O)c1c(NC(=O)C(C)N2CCN(C(=O)c3ccco3)CC2)sc2c1CCCC2 (centres undefined)	16.6%	12%
O=C(c1cc(COc2c(F)cccc2F)on1)N1CCC(c2ccncc2)CC1	-8.98%	19.7%
COC(=O)c1cc(=O)n(Cc2ccco2)c(=Nc2ccc(F)c(Cl)c2)s1	-12.1%	18.7%
Cn1c(O)c(N=NC(=N)N)c2ccccc21	5.65%	11.6%
CC(=C\c1ccccc1)/C=C1/SC(=S)N(CCC(=O)O)C1=O	-20.4%	-5.15%
Cc1cc(C)c(CN2CCN(C(=O)Cn3cnc4c(OCc5ccccc5)ncnc43)CC2)c(C)c1	4.65%	38.5% (active)
Cc1ccc(-c2nc(-c3ccccc3)no2)c(Cl)c1	-51.6%	-16.6%
O=C(COc1ccc(S(=O)(=O)Nc2ccccc2)cc1)NCc1ccncc1	-7.07%	2.08%
Cc1ccc(S(=O)(=O)N(C)c2ccc(C(=O)Nc3ccccc3C(=O)N3CCOCC3)cc2)cc1	-10.1%	-3.41%
CS(=O)(=O)c1ccc(NC(=O)CCN2C(=O)C3CCCCC3C2=O)cc1 (centres undefined)	-9.83%	-10.5%
Cc1csc(NC(=O)c2cc(-c3ccccc3)nc3ccccc23)n1	7.56%	1.79%
CCOc1ccc(NC(=O)CN(C)C(=O)C2CCN(c3ncnc4sc(C)c(C)c34)CC2)cc1OCC	0.38%	3.14%
